# From PubChem BioAssay (NCATS)
# Where “and” joins values, the source holds several entries; their conditions need not be identical. Equal entries are not always repeated. A number with no mark means an inactive call. Calls of active or inactive are those of the source. No rule for the calls is given here.
# Target: Nuclear receptor subfamily 1 group I member 2 (Rattus norvegicus) (UniProt Q9R1A7)
# Assay: qHTS assay for small molecule activators of the rat pregnane X receptor (rPXR) signaling pathway (AID 651751)
# Conditions: rPXR reporter cells, luciferase (One-Glo), 24 h
# Also: 0% is about no effect.
# Nuclear receptor subfamily 1 group I member 2 (Rattus norvegicus), sequence (Q9R1A7 whole entry, looked up): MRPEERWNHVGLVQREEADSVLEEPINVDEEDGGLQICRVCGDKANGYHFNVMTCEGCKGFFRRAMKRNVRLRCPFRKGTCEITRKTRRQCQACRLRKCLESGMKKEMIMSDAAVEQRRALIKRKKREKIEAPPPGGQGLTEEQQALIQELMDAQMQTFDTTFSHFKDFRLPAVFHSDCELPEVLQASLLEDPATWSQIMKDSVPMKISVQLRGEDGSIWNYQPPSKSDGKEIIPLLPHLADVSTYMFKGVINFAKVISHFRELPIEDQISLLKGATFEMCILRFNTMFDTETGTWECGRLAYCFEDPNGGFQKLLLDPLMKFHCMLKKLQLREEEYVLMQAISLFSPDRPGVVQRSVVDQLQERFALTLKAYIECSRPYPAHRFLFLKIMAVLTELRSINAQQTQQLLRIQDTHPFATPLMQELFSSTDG
row,SMILES,max response
1,C=Cc1ccccc1,2.91% and 3.44%
2,CCCCCCCCCC(=O)O,-3.39% and -5.8%
3,O=C(O)CC(O)(CC(=O)O)C(=O)O,-3.16% and 0.294% and 0.384%
4,CN(C)Cc1ccccc1,2.69%

# Tested on: not listed separately
# Assay: qHTS assay for small molecule activators of the human pregnane X receptor (PXR) signaling pathway (AID 720659)
# Conditions: DPX-2 HepG2 CYP3A4-luciferase, 24 h; series mostly up to 92.3 µM
row,SMILES,outcome
1,C=Cc1ccccc1,inactive
2,CCCCCCCCCC(=O)O,inactive
3,O=C(O)CC(O)(CC(=O)O)C(=O)O,inactive
4,CN(C)Cc1ccccc1,inactive
